Experimental findings from the supplement of paper PMC7156485 are described below.

Each structure is given as a SMILES string. ± gives the standard deviation of the averaged measurements.
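Further: TDF denotes transformed human dermal fibroblasts of mesenchymal origin.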

The subject of the first test is HCC1569. Put plainly: cell number relative to DMSO (% of DMSO); higher = more cells (less growth inhibition / toxicity). The note with it: concentration: 10 µM; 24 h. An outline of the steps:
(§1)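 For HCC1569 and TDF cells, compounds at 10 µM were applied for 24 h at 37 °C in triplicate in 384-well plates. Cells were fixed in 3.7% formaldehyde, stained for H1.0 and with DAPI, and imaged at ×10 over six fields per well. The endpoint, H1.0 nuclear intensity or cell number, is shown as percent of the plate control using the median of replicates. Positional effects were smoothed for HCC1569 only.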
As to `CN(C)[C@@H](CCOc1cccc2ccccc12)c1ccccc1.Cl`, the cell number was 90.3.
The same measure, in the same setting: to `C=CCc1ccccc1OCC(O)CNC(C)C.Cl` (stereo unspecified) [Alprenolol.HCl] belongs 102; to `CS(=O)(=O)O.N=C(N)SCCc1ccc(OCc2ccc([N+](=O)[O-])cc2)cc1`, 88.6.
For the compound `O=c1cc(N2CCNCC2)oc2c(-c3ccccc3)cccc12`, the cell number worked out at 101.
The same measure, in the same setting: as for `CCCCCCCCCCCCCCC(C(=O)O)=C(C)C(=O)O` [Chaetomellic acid A], the figure is 102.

Another test relates to TDF. The description is as above. The settings on record: concentration: 10 µM; 24 h. An outline of the steps: as §1
On to `Cc1cc(C)c(S(=O)(=O)Nc2cccc(C(F)(F)F)c2)c(C)c1`, for which the cell number is 90.
As for `CC1(C)CCC(C)(C)c2cc(C(=O)Nc3ccc(C(=O)O)cc3)ccc21`, the cell number was 104.
Compound `CC(C=CC1=C(C)CCCC1(C)C)=CC=CC(C)=CC(=O)Nc1ccc(O)cc1` [Fenretinide] returned a cell number of 106.
On the same count and under the same terms, as for `CC(CCC(=O)NCCS(=O)(=O)O)C1CCC2C3C(O)CC4CC(O)CCC4(C)C3CC(O)C12C` (stereo unspecified) [Taurocholic acid], the figure is 104; as for `O=C(O)c1cc(O)ccc1O` [Gentisic acid], 100; as for `O=C1CC(=O)c2c(Cl)c(Cl)c(Cl)c(Cl)c21` [4,5,6,7-tetrachloro-1H-indene-1,3(2H)-dione], 103.
The compound `CCCCCCCCCCCCCCCCCC(=O)NCC(COP(=O)([O-])OCC[N+](C)(C)C)OC` (racemic) [rac-2-Methoxy-3-octadecanamido-1-propylphosphocholine] registered a cell number of 84.5.
On the same count and under the same terms, to `CN(c1ncccc1CNc1nc(Nc2ccc3c(c2)CC(=O)N3)ncc1C(F)(F)F)S(C)(=O)=O` belongs 32.3; to `CS(=O)(=O)c1ccc(C(O)C(COC(=O)CN)NC(=O)C(Cl)Cl)cc1` (stereo unspecified) [Thiamphenicol glycinate], 96.1.
In turn, `CCCCCCC=CC=CCCCCCCCC(=O)O` [9(Z), 11(Z)-octadecadienoic acid] returned a cell number of 108.
Still for that read-out and setting: as for `CCC1OC(=O)C(C)C(OC2CC(C)(OC)C(O)C(C)O2)C(C)C(OC2OC(C)CC(N(C)C)C2O)C(C)(O)CC(C)C(=NOCOCCOC)C(C)C(O)C1(C)O` (stereo unspecified) [Roxithromycin], the figure is 98.4; as for `Br.Br.N=C(N)SCCc1cnc[nH]1` [Imetit dihydrobromide], 103.
In turn, `CC(C=CC1=C(C)CCCC1(C)C)=CC=CC(C)=CC(=O)O` [Retinoic acid] came in with a cell number of 102.
As for `CCc1[nH]c(-c2ccc(OC)cc2)nc1-c1ccncc1`, the cell number worked out at 99.6.
Regarding `CCCCCC(=O)C=CC=CCCCCCCCC(=O)O` [13-Ketooctadecadienoioc acid], the cell number turned out to be 97.6.
The same measure, in the same setting: as for `CNc1ncnc2c1ncn2C1OC(CO)C(O)C1O` (stereo unspecified) [N6-Methyladenosine], the figure is 106.
Same read-out and setting: to `C=CCc1ccccc1OCC(O)CNC(C)C.Cl` (stereo unspecified) [Alprenolol hydrochloride] belongs 91; to `CC12CCC(=O)C=C1CCC1C2C(=O)CC2(C)C1CCC2(O)C(=O)CO` (stereo unspecified) [Cortisone], 82; to `CCCCCC=CCC(O)C=Cc1cccc(CC(O)CCCCO)n1` (stereo unspecified), 108 ± 4.7.
Take `CC(C)(C(=O)O)c1ccc(C(O)CCCN2CCC(C(O)(c3ccccc3)c3ccccc3)CC2)cc1.Cl` (stereo unspecified) [Fexofenadine hydrochloride]: the cell number turned out to be 111.
On the same count and under the same terms, to `CC12C=CC(=O)C=C1CCC1C3CC(O)C(O)(C(=O)CO)C3(C)CC(O)C12F` (stereo unspecified) [Triamcinolone] belongs 105 ± 9.9.
The same measure, in the same setting: as for `O=C(CCCN1CCC(O)(c2cccc(C(F)(F)F)c2)CC1)c1ccc(F)cc1` [Trifluperidol], the figure is 95.7; as for `CC(C)n1cnc2c(NCc3ccccc3)nc(NCCCO)nc21` [Bohemine], 87.5; as for `CC(C)(Sc1ccc(CCN(CCCCC2CCCCC2)C(=O)NC2CCCCC2)cc1)C(=O)O`, 107.
With `C[N+](C)(C)CCOC(N)=O.[Cl-]` [Carbachol], the cell number came out at 120.
The same measure, in the same setting: to `CN(C)CCCCSC(=N)N.Cl.Cl` belongs 106.
On the same count and under the same terms, to `Cl.N=C(N)c1ccccc1` [Benzamidine hydrochloride] belongs 103; to `CC(N)(COP(=O)(O)O)C(=O)O` (stereo unspecified) [2-methyl-O-phosphonoserine], 102; to `O=C(NC(NC(=S)Nc1ccc(F)c([N+](=O)[O-])c1)C(Cl)(Cl)Cl)C(c1ccccc1)c1ccccc1` (stereo unspecified), 58.3.
In the case of `Brc1c(Br)c(Br)c2[nH]cnc2c1Br` [4,5,6,7-tetrabromo-1H-benzimidazole], the cell number amounted to 71.5.
`CNCCC(Oc1ccc(C(F)(F)F)cc1)c1ccccc1.Cl` (stereo not drawn) [R-(-)-Fluoxetine hydrochloride] returned a cell number of 105.
